# PubChem BioAssay (NCI)
# The panel holds about 79,000 compounds, 15% with a hit somewhere; the sample as a whole holds those more often. Unmarked numbers belong to inactive results. Active and inactive are the calls of the source. No stated cut-off is given here; in the data, active means growth inhibition above about 70%; inactive means the rest.
# Legend:
# [1] = NCI Yeast Anticancer Drug Screen. Data for the wt1 strain (AID 149);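 further: 0% = growth of vehicle-treated wt1 cultures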; settings: S. cerevisiae wt1 strain (SPY 50644) growth inhibition, stronger effect = higher value
# How it was run: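 Yeast wt1 strain exposed to compounds; growth inhibition measured relative to vehicle-treated controls.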
# [2] = NCI Yeast Anticancer Drug Screen. Data for the rad50 strain (AID 155);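 further: 0% = growth of vehicle-only cultures of the same strain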; settings: S. cerevisiae rad50 strain growth inhibition, stronger effect = higher value
# How it was run: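 Yeast carrying a defined DNA repair defect were exposed to test compounds, and growth was compared with vehicle-treated controls to give percent inhibition.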
# [3] = NCI Yeast Anticancer Drug Screen. Data for the mec2-1 strain (AID 157); settings: S. cerevisiae mec2-1 strain, stronger effect = higher value
# How it was run: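 Cells of the genetically defined mec2-1 yeast strain are incubated with test compound. Inhibition of growth is calculated against vehicle-treated controls.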
# [4] = NCI Yeast Anticancer Drug Screen. Data for the rad14 strain (AID 159);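 further: 0% = growth of vehicle-treated control cultures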; settings: S. cerevisiae rad14 strain growth inhibition, stronger effect = higher value
# How it was run: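 Yeast cells carrying a defined DNA-repair defect were exposed to compounds, and growth inhibition was calculated relative to vehicle-treated control cultures.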
# [5] = NCI Yeast Anticancer Drug Screen. Data for the sgs1 mgt1 strain (AID 161);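 further: 0% = growth of cultures given vehicle only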; settings: S. cerevisiae sgs1 mgt1 strain, stronger effect = higher value
# How it was run: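 Genetically altered yeast, compound exposure, growth inhibition relative to vehicle.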
# [6] = NCI Yeast Anticancer Drug Screen. Data for the CLN2oe strain (AID 163);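 further: 0% = growth of vehicle-only control cultures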; settings: S. cerevisiae CLN2oe strain, stronger effect = higher value
# How it was run: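 Strain altered in cell-cycle control, incubated with compound; growth compared to solvent-treated controls.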
# [7] = NCI Yeast Anticancer Drug Screen. Data for the cln2 rad14 strain (AID 165);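 further: 0% = growth equal to vehicle treated cultures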; settings: S. cerevisiae cln2 rad14 strain, stronger effect = higher value
# How it was run: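 The screen exposed genetically defined yeast (cln2 rad14) to test compounds and scored growth inhibition relative to vehicle-treated controls.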
# [8] = NCI Yeast Anticancer Drug Screen. Data for the bub3 strain (AID 167); settings: S. cerevisiae bub3 mutant strain, stronger effect = higher value
# How it was run: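 Compounds were applied to a genetically altered yeast strain carrying a cell-cycle control defect. Growth inhibition was scored against vehicle-treated controls.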
# [9] = NCI Yeast Anticancer Drug Screen. Data for the wt2 strain (AID 169);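 further: 0% = growth of vehicle-treated yeast cultures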; settings: S. cerevisiae wt2 strain growth inhibition, stronger effect = higher value
# How it was run: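 Steps: yeast strain treated with compound; growth recorded; inhibition calculated relative to cultures given vehicle alone.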
# [10] = NCI Yeast Anticancer Drug Screen. Data for the sgs1 strain (AID 173);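 further: 0% = growth of vehicle-only control cultures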; settings: S. cerevisiae sgs1 mutant, stronger effect = higher value
# How it was run: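 Inhibition of yeast growth served as the measure. The mutant strain was treated with each compound, and growth was normalised to cultures receiving vehicle alone.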
# [11] = NCI Yeast Anticancer Drug Screen. Data for the mlh1 rad18 strain (AID 175); settings: S. cerevisiae mlh1 rad18 strain growth inhibition, stronger effect = higher value
# How it was run: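 Compound-treated yeast growth, normalised to vehicle controls. Strain bears defined DNA repair mutations.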
# [12] = NCI Yeast Anticancer Drug Screen. Data for the rad18 strain (AID 177); settings: S. cerevisiae rad18 mutant growth inhibition, stronger effect = higher value
# How it was run: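 Inhibition values reflect reduced yeast growth compared with vehicle-treated controls, using a strain engineered with a DNA damage repair defect.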
# [13] = NCI Yeast Anticancer Drug Screen. Data for the rad50EPP+ strain (AID 151);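 further: 0% = growth of vehicle-treated control cultures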; settings: S. cerevisiae rad50 mutant strain, stronger effect = higher value
# How it was run: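 Strain rad50EPP+; compound exposure; % growth inhibition vs vehicle.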
# [14] = NCI Yeast Anticancer Drug Screen. Data for the mgt1 strain (AID 153); settings: S. cerevisiae mgt1 mutant growth inhibition, stronger effect = higher value
# How it was run: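 Read-out: yeast growth inhibition vs vehicle control. Strain mgt1, drawn from a panel altered in DNA damage repair or cell cycle control.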
# [15] = at 5.0 µM (retest, dose inferred, filed as 0.5)
# [16] = at 50.0 µM (retest, dose inferred, filed as 5.0)
smiles,measurement,setting,value
CC1C(C#N)(C#N)C(C#N)=C(N)C1(Cl)[N+](=O)[O-] (stereo unspecified),growth inhibition,[1]; at 1.2 µM,10%
same,growth inhibition,[1]; at 3.7 µM,9%
same,growth inhibition,[1]; at 11.0 µM,8%
same,growth inhibition,[1]; at 33.0 µM,22%
same,growth inhibition,[1]; at 100.0 µM,55%
same,growth inhibition,[2]; at 1.2 µM,4%
same,growth inhibition,[2]; at 3.7 µM,26%
same,growth inhibition,[2]; [15],24%
same,growth inhibition,[2]; at 11.0 µM,29%
same,growth inhibition,[2]; at 33.0 µM,40%
same,growth inhibition,[2]; [16],78% (active)
same,growth inhibition,[2]; at 50.0 µM,77.5% (active)
same,growth inhibition,[2]; at 100.0 µM,76% (active)
same,growth inhibition,[3]; at 1.2 µM,0%
same,growth inhibition,[3]; at 3.7 µM,30%
same,growth inhibition,[3]; [15],11%
same,growth inhibition,[3]; at 11.0 µM,32%
same,growth inhibition,[3]; at 33.0 µM,41%
same,growth inhibition,[3]; [16],85% (active)
same,growth inhibition,[3]; at 50.0 µM,77.4% (active)
same,growth inhibition,[3]; at 100.0 µM,81% (active)
same,growth inhibition,[4]; at 1.2 µM,1%
same,growth inhibition,[4]; at 3.7 µM,8%
same,growth inhibition,[4]; at 11.0 µM,15%
same,growth inhibition,[4]; at 33.0 µM,28%
same,growth inhibition,[4]; at 100.0 µM,67%
same,growth inhibition,[5]; [15],11%
same,growth inhibition,[5]; [16],78% (active)
same,growth inhibition,[5]; at 50.0 µM,76% (active)
same,growth inhibition,[6]; at 1.2 µM,19%
same,growth inhibition,[6]; at 3.7 µM,39%
same,growth inhibition,[6]; at 11.0 µM,48%
same,growth inhibition,[6]; at 33.0 µM,53%
same,growth inhibition,[6]; at 100.0 µM,88% (active)
same,growth inhibition,[7]; [15],-5%
same,growth inhibition,[7]; [16],30%
same,growth inhibition,[7]; at 50.0 µM,65.8%
same,growth inhibition,[8]; at 1.2 µM,12%
same,growth inhibition,[8]; at 3.7 µM,12%
same,growth inhibition,[8]; [15],20%
same,growth inhibition,[8]; at 11.0 µM,20%
same,growth inhibition,[8]; at 33.0 µM,49%
same,growth inhibition,[8]; [16],86% (active)
same,growth inhibition,[8]; at 50.0 µM,73.8% (active)
same,growth inhibition,[8]; at 100.0 µM,84% (active)
same,growth inhibition,[9]; at 1.2 µM,-1%
same,growth inhibition,[9]; at 3.7 µM,7%
same,growth inhibition,[9]; at 11.0 µM,22%
same,growth inhibition,[9]; at 33.0 µM,58%
same,growth inhibition,[9]; at 100.0 µM,92% (active)
same,growth inhibition,[10]; at 1.2 µM,28%
same,growth inhibition,[10]; at 3.7 µM,20%
same,growth inhibition,[10]; at 11.0 µM,37%
same,growth inhibition,[10]; at 33.0 µM,61%
same,growth inhibition,[10]; at 100.0 µM,90% (active)
same,growth inhibition,[11]; [15],19%
same,growth inhibition,[11]; [16],94% (active)
same,growth inhibition,[11]; at 50.0 µM,48%
same,growth inhibition,[12]; at 1.2 µM,14%
same,growth inhibition,[12]; at 3.7 µM,17%
same,growth inhibition,[12]; at 11.0 µM,34%
same,growth inhibition,[12]; at 33.0 µM,61%
same,growth inhibition,[12]; at 100.0 µM,87% (active)
CCc1nc(N)nc(N)c1-c1ccc(NCCCCCCN)c([N+](=O)[O-])c1,growth inhibition,[13]; at 1.2 µM,-6%
same,growth inhibition,[13]; at 3.7 µM,-3%
same,growth inhibition,[13]; at 11.0 µM,-3%
same,growth inhibition,[13]; at 33.0 µM,1%
same,growth inhibition,[13]; at 100.0 µM,17%
same,growth inhibition,[2]; at 1.2 µM,0%
same,growth inhibition,[2]; at 3.7 µM,-2%
same,growth inhibition,[2]; [15],-16%
same,growth inhibition,[2]; at 11.0 µM,11%
same,growth inhibition,[2]; at 33.0 µM,17%
same,growth inhibition,[2]; [16],-4%
same,growth inhibition,[2]; at 50.0 µM,86% (active)
same,growth inhibition,[2]; at 100.0 µM,42%
same,growth inhibition,[3]; at 1.2 µM,-1%
same,growth inhibition,[3]; at 3.7 µM,-4%
same,growth inhibition,[3]; [15],4%
same,growth inhibition,[3]; at 11.0 µM,-4%
same,growth inhibition,[3]; at 33.0 µM,-4%
same,growth inhibition,[3]; [16],-10%
same,growth inhibition,[3]; at 50.0 µM,95.6% (active)
same,growth inhibition,[3]; at 100.0 µM,11%
same,growth inhibition,[4]; at 1.2 µM,4%
same,growth inhibition,[4]; at 3.7 µM,-4%
same,growth inhibition,[4]; at 11.0 µM,-3%
same,growth inhibition,[4]; at 33.0 µM,-13%
same,growth inhibition,[4]; at 100.0 µM,0%
same,growth inhibition,[5]; [15],-22%
same,growth inhibition,[5]; [16],-16%
same,growth inhibition,[5]; at 50.0 µM,92.7% (active)
same,growth inhibition,[6]; at 1.2 µM,-3%
same,growth inhibition,[6]; at 3.7 µM,1%
same,growth inhibition,[6]; at 11.0 µM,-5%
same,growth inhibition,[6]; at 33.0 µM,0%
same,growth inhibition,[6]; at 100.0 µM,-5%
same,growth inhibition,[7]; [15],-19%
same,growth inhibition,[7]; [16],83% (active)
same,growth inhibition,[7]; at 50.0 µM,96.2% (active)
same,growth inhibition,[8]; at 1.2 µM,-7%
same,growth inhibition,[8]; at 3.7 µM,-4%
same,growth inhibition,[8]; [15],11%
same,growth inhibition,[8]; at 11.0 µM,9%
same,growth inhibition,[8]; at 33.0 µM,17%
same,growth inhibition,[8]; [16],-16%
same,growth inhibition,[8]; at 50.0 µM,93.5% (active)
same,growth inhibition,[8]; at 100.0 µM,-2%
same,growth inhibition,[9]; at 1.2 µM,-1%
same,growth inhibition,[9]; at 3.7 µM,0%
same,growth inhibition,[9]; at 11.0 µM,-2%
same,growth inhibition,[9]; at 33.0 µM,-3%
same,growth inhibition,[9]; at 100.0 µM,-4%
same,growth inhibition,[10]; at 1.2 µM,-3%
same,growth inhibition,[10]; at 3.7 µM,-2%
same,growth inhibition,[10]; at 11.0 µM,-3%
same,growth inhibition,[10]; at 33.0 µM,-5%
same,growth inhibition,[10]; at 100.0 µM,-3%
same,growth inhibition,[11]; [15],-27%
same,growth inhibition,[11]; [16],-34%
same,growth inhibition,[11]; at 50.0 µM,97.2% (active)
same,growth inhibition,[12]; at 1.2 µM,-4%
same,growth inhibition,[12]; at 3.7 µM,-6%
same,growth inhibition,[12]; at 11.0 µM,-5%
same,growth inhibition,[12]; at 33.0 µM,-17%
same,growth inhibition,[12]; at 100.0 µM,-23%
O=C(CNS(=O)(=O)Cc1ccccc1)NNc1ccccc1,growth inhibition,[1]; at 1.2 µM,-1%
same,growth inhibition,[1]; at 3.7 µM,5%
same,growth inhibition,[1]; at 11.0 µM,4%
same,growth inhibition,[1]; at 33.0 µM,23%
same,growth inhibition,[1]; at 100.0 µM,36%
same,growth inhibition,[13]; at 1.2 µM,2%
same,growth inhibition,[13]; at 3.7 µM,4%
same,growth inhibition,[13]; at 11.0 µM,22%
same,growth inhibition,[13]; at 33.0 µM,43%
same,growth inhibition,[13]; at 100.0 µM,58%
same,growth inhibition,[14]; at 1.2 µM,-1%
same,growth inhibition,[14]; at 3.7 µM,12%
same,growth inhibition,[14]; at 11.0 µM,14%
same,growth inhibition,[14]; at 33.0 µM,16%
same,growth inhibition,[14]; at 100.0 µM,16%
same,growth inhibition,[2]; at 1.2 µM,2%
same,growth inhibition,[2]; at 3.7 µM,4%
same,growth inhibition,[2]; [15],13%
same,growth inhibition,[2]; at 11.0 µM,9%
same,growth inhibition,[2]; at 33.0 µM,17%
same,growth inhibition,[2]; [16],64%
same,growth inhibition,[2]; at 50.0 µM,75.8% (active)
same,growth inhibition,[2]; at 100.0 µM,24%
same,growth inhibition,[3]; at 1.2 µM,-1%
same,growth inhibition,[3]; at 3.7 µM,0%
same,growth inhibition,[3]; [15],-3%
same,growth inhibition,[3]; at 11.0 µM,7%
same,growth inhibition,[3]; at 33.0 µM,14%
same,growth inhibition,[3]; [16],9%
same,growth inhibition,[3]; at 50.0 µM,62.5%
